Measured values: the supplement of paper PMC7830784
Structures can show the parent of a compound that is named as a salt.

system: Brugia pahangi adult female; test: IC50 motility inhibition on day 3; conditions: 3 days
Protocol: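 Single adult female Brugia pahangi worms in 24-well plates (RPMI-1640, 5% FBS, 37 °C) were treated with 10 µM of each compound from a 2121-drug library (4 replicates; 1% DMSO vehicle and 10 µM auranofin controls). Motility was recorded with WormAssay dark-field imaging, and % inhibition of motility on day 3 is relative to vehicle. IC50 values for selected hits come from a 6-point dilution series (30 to 0.1 µM) fitted in GraphPad Prism.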

Row | SMILES | IC50 motility inhibition on day 3 [µM]
1 | CCCCCCCCCc1ccc(OCCOCCOCCOCCOCCOCCOCCOCCOCCO)cc1 [nonoxynol-9] | 3.24
2 | COC(=O)C1=C(C)NC(C)=C(C(=O)OC(C)C)C1c1cccc2nonc12 (stereo not given) [isradipine] | 2.75
3 | CC[n+]1c(-c2ccccc2)c2cc(N)ccc2c2ccc(N)cc21 [homidium bromide] | 5.43
4 | Oc1c(Cl)cc(Cl)c2cccnc12 [chloroxine] | 0.803
5 | CC(=O)OC[C@H]1O[C@@H]([S-])[C@H](OC(C)=O)[C@@H](OC(C)=O)[C@@H]1OC(C)=O.CCP(CC)CC.[Au+] [Auranofin] | 0.7
6 | CCCCC(CC)COC(=O)CC(C(=O)OCC(CC)CCCC)S(=O)(=O)O (stereo not given) [docusate sodium] | 0.294
7 | COc1cc(NC(C)CCCN)c2ncccc2c1 (stereo not given) [primaquine diphosphate] | 5.06
8 | Clc1ccc(C(Cn2ccnc2)OCc2ccsc2Cl)c(Cl)c1 (stereo not given) [tioconazole] | 3.18
9 | CCCCCCCCCCCCCCCC[N+](C)(C)C [cetrimonium bromide] | 6.16
10 | O=C(Nc1ncc([N+](=O)[O-])s1)c1ccccc1O [Tizoxanide] | 3.4
11 | Cc1cc(CC(C)CC(C)(C)C)n(O)c(=O)c1 (stereo not given) [piroctone olamine] | 0.883
12 | CSc1ccc2c(c1)N(CCC1CCCCN1C)c1ccccc1S2 (stereo not given) [Thioridazine hydrochloride] | 8.08
13 | Oc1c(I)cc(Cl)c2cccnc12 [clioquinol] | 2.61
14 | O=C1CN(/N=C/c2ccc([N+](=O)[O-])o2)C(=O)N1 [nitrofurantoin] | 11.6
15 | CC(=O)Oc1ccccc1C(=O)Nc1ncc([N+](=O)[O-])s1 [nitazoxanide] | 5.78
16 | CC(C)/N=c1\cc2n(-c3ccc(Cl)cc3)c3ccccc3nc-2cc1Nc1ccc(Cl)cc1 [clofazimine] | > 30
17 | O=C(Nc1ccc([N+](=O)[O-])cc1Cl)c1cc(Cl)ccc1O [niclosamide] | 1.17
18 | CN(C)c1ccc2nc3ccc(=[N+](C)C)cc-3sc2c1 [methylene blue] | 1.06
19 | Oc1c(I)cc(I)c2cccnc12 [iodoquinol] | 1.9
20 | CC1=CC(=O)c2ccccc2C1=O [menadione] | 4.23

Row | SMILES | IC50 motility inhibition on day 3 [µM]
21 | Clc1ccc(Cn2c(CN3CCCC3)nc3ccccc32)cc1 [clemizole hydrochloride] | 6.51
22 | C[n+]1c2cc(N)ccc2cc2ccc(N)cc21 [acriflavinium hydrochloride] | 4.62
23 | CN(C)c1ccc(C(=C2C=CC(=[N+](C)C)C=C2)c2ccc(N(C)C)cc2)cc1 [gentian violet] | 0.3
24 | COC(=O)C1=C(C)NC(C)=C(C(=O)OCC(C)C)C1c1ccccc1[N+](=O)[O-] (stereo not given) [nisoldipine] | 9.81
25 | Cc1cc(C2CCCCC2)n(O)c(=O)c1 [ciclopirox olamine] | 0.287
26 | Oc1ccc(Cl)c2cccnc12 [cloxyquin] | 4.9
27 | Oc1ccc2ccccc2c1 [beta-naphthol] | 8.31
28 | COc1cc(C)c2c(Oc3cccc(C(F)(F)F)c3)c(OC)cc(NC(C)CCCN)c2n1 (stereo not given) [Tafenoquine Succinate] | 14.1
29 | Cc1cc(C(C)(C)CC(C)(C)C)ccc1OCCOCC[N+](C)(C)Cc1ccccc1 [methylbenzethonium chloride] | 3.46
30 | CC(C)(C)CC(C)(C)c1ccc(OCCOCC[N+](C)(C)Cc2ccccc2)cc1 [benzethonium chloride] | 1.4
31 | Oc1c(Cl)cc(Cl)c(Cl)c1Cc1c(O)c(Cl)cc(Cl)c1Cl [hexachlorophene] | 1.7
32 | O=C(CCN1CCC(c2ccccc2)C1)c1ccc2c(c1)OCCO2 (stereo not given) [Proroxan] | 8.53
33 | O=C(Nc1ccc([N+](=O)[O-])cc1Cl)c1ccccc1O | 2.6
34 | C1CCC(C(CC2CCCCN2)C2CCCCC2)CC1 (stereo not given) [perhexiline maleate] | 7.46
35 | CCCCCCCCCCCCC[N+](C)(C)Cc1ccccc1 [benzalkonium chloride] | 1.9
36 | CCCCCCCCCCCCCCCC[N+](C)(C)CCN(Cc1ccc(OC)cc1)c1ncccn1 [thonzonium bromide] | 1.07
37 | Cc1cc(/C=C/c2ccc3cc(N(C)C)ccc3[n+]2C)c(C)n1-c1ccccc1 [pyrvinium pamoate] | < 0.1
38 | C=C(CC)C(=O)c1ccc(OCC(=O)O)c(Cl)c1Cl [ethacrynic acid] | 2.6
39 | Clc1ccc(COC(Cn2ccnc2)c2ccc(Cl)cc2Cl)c(Cl)c1 (stereo not given) [miconazole nitrate] | 3.3
40 | O=C1c2cccc(O)c2C(=O)c2c(O)cccc21 [dantron] | 18.3
